hcDAF-12 act = activates DAF-12 receptor from parasite H. contortus. AID 652067. activation, % at 6.8 µM. 370,000 compounds, 1.4% hits. HEK293 hcDAF-12 lit1-tk-luc reporter, luminescence; 0% DMSO, 100% Δ7-dafachronic acid;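 active = activation above the mean of all tested compounds plus 3 SD, cut at about 5.5% in these data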;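 also: 100% = response to 3 µM Δ7-dafachronic acid high control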
DAX1 inh-1 = inhibitors of human orphan nuclear receptor DAX1 (NR0B1); P51843; HEK293 Gal4-DAX1 luciferase reporter, luminescence; inhibition, % at 6.75 µM; 340,000 compounds, 0.99% hits; AID 504766;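 active = inhibition above the mean over all tested compounds plus 3 SD, cut at about 4.2% in these data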;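 also: 0% = DAX1-transfected cells with DMSO and 100% = empty-vector control cells with DMSO; inhibition shows as a rise in luminescence from relieved DAX1 repression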
Target sequence (P51843 207-470 limits assumed): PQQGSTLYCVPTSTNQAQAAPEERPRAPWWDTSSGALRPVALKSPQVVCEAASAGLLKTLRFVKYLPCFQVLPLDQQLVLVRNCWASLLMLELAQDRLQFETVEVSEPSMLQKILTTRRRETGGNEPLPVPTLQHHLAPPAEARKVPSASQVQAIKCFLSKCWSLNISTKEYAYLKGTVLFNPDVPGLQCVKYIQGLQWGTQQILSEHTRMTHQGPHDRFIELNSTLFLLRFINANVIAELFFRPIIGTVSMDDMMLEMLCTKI
hgDAF-12 ag = agonists of H. glycines DAF-12 nuclear receptor; 370,000 compounds, 1.8% hits; HEK293 GAL4-hgDAF12 UAS-luciferase reporter, agonist luminescence; normalized to butyrate control; AID 687014; activation, % at 6.8 µM;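 active = activation above a cutoff set at the mean of all screened compounds plus 3 SD, cut at about 10% in these data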;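 also: 0% = DMSO wells and 100% = sodium butyrate wells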
ssDAF12 agonist = activators of S. stercoralis DAF-12 nuclear receptor; HEK293 ssDAF-12/GRIP1 lit1-tk-luc reporter, luminescence; % of 3 µM dafachronic acid response; activation, % at 6.8 µM; 370,000 compounds, 1% hits; AID 652126;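 active = activation above the mean over all tested compounds plus 3 SD, cut at about 0.9% in these data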;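 also: 0% = DMSO-only wells and 100% = 3 µM delta7-dafachronic acid wells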
DAX1 inh-2 = DAX1 (NR0B1) inhibition, primary screen; 370,000 compounds, 1.1% hits; HEK293T StAR-luciferase reporter, SF-1/DAX-1 repression relief; AID 652010; inhibition, % at 6.8 µM;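 active = inhibition above the mean over all tested compounds plus 3 SD, cut at about 3.6% in these data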;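 also: 0% = DAX-1 cells with DMSO and 100% = cells lacking DAX-1 with DMSO; higher inhibition means more luminescence from relief of DAX-1 repression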
* marks the source's active call; other numbers are inactive results; x = no result shown. Shown are actives, neighbours in structure and some others; about 4.1% of the full set was active somewhere.

SMILES	hcDAF-12 act	DAX1 inh-1	hgDAF-12 ag	ssDAF12 agonist	DAX1 inh-2
CC(C)=CC(=O)Nc1nc2ccc([N+](=O)[O-])cc2s1	2	0	13*	-1	0
O=C(Cc1ccccc1)c1ccc(N2CCOCC2)cc1	1	1	11*	-1	1
C/C(=N\N1CCN(Cc2ccc(Cl)cc2)CC1)c1ccc(F)cc1	4	4.5*	-2	-1	-1
CC(C)(C)NC(=O)C(c1ccccc1F)n1c(=O)c(-c2ccco2)nc2ccccc21 (configuration not stated)	1	x	2	-1	4.3*
CCOC(=O)c1c(C)nc2sc3c(=O)n(-c4ccc(C(C)=O)cc4)nnc3c2c1-c1ccc(OC)cc1	7.0*	0	1	-2	-1
CC(C)NC(=O)[C@]1(C#N)CC(=O)N(C)[C@@H]1c1ccccc1	-1	x	2	-2	0
CCC1CCCCN1CCCNC(=O)c1ccc(N2CCCC2=O)cc1 (configuration not stated)	1	1	0	-1	-1
CCCCc1c(-c2ccccc2OC)ncn1Cc1ccccc1F	-1	x	-1	-1	0
COC(=O)C1CN(CCc2ccccc2)CCS(=O)(=O)N1Cc1ccccc1 (configuration not stated)	3	x	3	-1	-1
CC(C)CNC(=O)OCc1cn(Cc2ccc(F)cc2F)nn1	-1	x	2	-1	0
Cc1cccc(N2CCN(C(=O)CN3C(=O)NC(C)(C)C3=O)CC2)c1C	-1	1	0	-1	0
Cc1ccc(NC(=O)CCCC(=O)O)c(-c2nc3ccccc3[nH]c2=O)c1	2	1	0	0.9*	0
O=C(NCc1cccs1)C1CCN(S(=O)(=O)c2cccc3cccnc23)CC1	-2	4.3*	0	-1	-1
COc1ccc(NC(=O)COC(=O)Cn2cnc3ccccc3c2=O)c(OC)c1	0	0	3	-1	0
COC(=O)c1ccc2nc(NC(=O)C3CC3)sc2c1	0	1	9	-1	0
Cn1[nH]c2c(c1=O)[C@H](c1ccc(F)cc1)O[C@H](CCc1ccccc1)C2	0	x	-1	-1	-1
CC(C)(C)c1ccc(OCCNC(=S)NC(=O)c2cccnc2)cc1	0	-1	1	-2	0
Cc1c(C)c2c(OCC(=O)N3CCC(C(=O)O)CC3)cc3c(c2oc1=O)CCC(C)(C)O3	x	3	x	x	x
CC(C)Nc1ncnc2c1ncn2[C@H]1CN(C2CCCC2)C[C@@H](CO)O1	2	x	0	0	-1
O=C(COC(=O)Cn1cnc2ccccc2c1=O)Nc1cc(Cl)ccc1[N+](=O)[O-]	5.6*	0	0	1	0
COc1cc(CN2CCCC(C(=O)N3CCc4ccccc4C3)C2)cc(OC)c1OC (configuration not stated)	-1	0	0	-1	0
CCN1CCN(C(=O)CN2C(=O)c3ccccc3S2(=O)=O)CC1	1	3	3	-1	3.8*
CCOC(=O)C1CCN(C(=O)c2cc3c(ccc4ccccc43)o2)CC1	2	1	5	-1	4.1*
COc1ccccc1OCC(=O)Nc1ccc2c(c1)OCO2	-1	-1	2	-1	1
Cc1ccc(N/C(=C\C(=O)c2ccccc2)C(=O)O)cc1	3	1	10*	1.1*	4.3*
SMILES	hcDAF-12 act	DAX1 inh-1	hgDAF-12 ag	ssDAF12 agonist	DAX1 inh-2
CCc1ccc(OCC(=O)N/N=C/c2cc([N+](=O)[O-])ccc2N2CCCCCC2)cc1	0	-2	0	0	0
Cc1sc(CO)c(Sc2ccccc2)c1C(=O)O	6.0*	x	-1	0	0
COc1cccc(-c2nc(N3CC(C)CC(C)C3)c3ccccc3n2)c1O (configuration not stated)	5.9*	0	0	0	0
Cc1cccc2sc(N3CCN(C(=O)C4COc5ccccc5O4)CC3)nc12 (configuration not stated)	-1	-1	0	-1	1
COC(=O)[C@@H](N[C@H](/C=C/c1ccccc1)[C@@H](O)Cc1ccccc1)c1ccccc1	2	x	-1	-1	0
Cc1ccnc(NC(=O)c2ccc(Cl)s2)c1	x	2	x	x	x
CCN(CC)S(=O)(=O)c1ccc(-c2nnc(SCC(N)=O)n2CC)cc1	2	1	1	-1	0
Cc1cccc(Nc2nc(-c3ccncc3)cs2)c1	3	0	11*	0	1
CCOC(=O)C1CCN(C(=O)/C=C/c2ccccc2)CC1	1	-1	12*	-1	0
COc1ccc(NC(=O)c2cc(C(C)C)on2)cc1OC	0	5.0*	3	-1	0
Cc1csc(N/N=C/c2ccccn2)n1	6.2*	-2	9	1.3*	2
COc1ccccc1/C=C/C(=O)OCC(=O)Nc1ccc2c(c1)OCCO2	0	0	0	-1	0
COCCCNC(=O)c1ccc(NS(C)(=O)=O)cc1	2	2	-2	-1	1
Cc1cccc(C(=O)Nc2ccc3c(c2)nc(C)n3C)c1	3	1	9	0	3
CSc1ccccc1NC(=O)c1cc(C)on1	0	-1	1	-1	0
O=C(NCc1ccc(F)cc1)c1cc2c(s1)CCCC2	-3	7.0*	4	-1	-1
CCOc1ccc(Cl)cc1-c1cc(C(=O)Nc2ccc(F)cc2)[nH]n1	-2	x	3	-1	0
COC(=O)Cn1c(CCC(=O)O)ccc1-c1ccccc1	-2	5.2*	0	-1	1
OC1=C(O)c2nc3cc(F)ccc3nc21	5	x	4	-1	0
C=C(C)c1nc(Oc2ccccc2)nc(Oc2ccccc2)n1	0	6.0*	-3	-1	-1
COc1ccc(-c2cc(=O)c3cccc(CC(=O)O)c3o2)cc1	1	x	0	-1	0
CCNC(=O)O/N=C(\C)c1sc(-c2ccc(Cl)cc2)nc1C	5	2	11*	0	2
COc1cc(NC(=O)c2ccccc2)c(OC)cc1NC(=O)CSc1[nH]c(=O)cc(C)c1C#N	-1	4.4*	0	-1	0
COc1cc(CN2CCC(CCC(=O)NC3CC3)CC2)cc(Cl)c1OC	0	5.2*	2	-1	0
COc1ccc(N2CCCN(CC(=O)Nc3ccc(Cl)cc3)CC2)cc1	-2	x	-1	-1	1
O=C(OCC(=O)N1CCCC1=O)c1ccc(O)cc1O	-3	0	0	-1	1
CC(=O)c1ccc(-c2nc3ccccc3n2C)o1	5	0	11*	0	1
Nc1nnc(Cc2c[nH]c3ccccc23)s1	5.7*	0	3	1	-1

Screening results deposited in PubChem by The Scripps Research Institute Molecular Screening Center.
